Measured values as given in ChEMBL document CHEMBL3988442, “University of Dundee, Small-Polar-MMV Screening Library” (2021).
About 950 (1.4%) of roughly 69,000 compounds showed an effect of 50% or more. The sample holds strong results, similar compounds and a random draw of the others, so the mix is not that of the screen.

Each molecule was assayed on Mycobacterium tuberculosis (assay: Cornell M. t heat shock assay; note: in the data most compounds retested in dose-response had high values).
Type: functional, organism-based
Parameters: dose or concentration left out as unconfirmed

| SMILES | Percent Effect |
| --- | --- |
| O=C(CCc1cc(O)no1)N1CCC(Cc2ccc(F)cc2)CC1 | 4.65% |
| CC(C)N(C)C[C@H]1C[C@@H]2CN(Cc3ccco3)C[C@@H]2O1.O=C(O)C(F)(F)F.O=C(O)C(F)(F)F | -4.4% |
| O=C(O)C(F)(F)F.O=C(c1ncccn1)N1CCC2(CC1)COC(COc1ccccn1)C2 (centres undefined) | -42.8% |
| CCC(=O)Nc1ccc2c(c1)C1(CCOCC1)CN2CCOC.O=C(O)C(F)(F)F | 46.17% |
| CCOCCCn1c(NC(=O)c2cnc(C)cn2)nc2ccccc21 | 28.96% |
| CC(C)NC(=O)[C@H]1C[C@@H]2CN(C(=O)NCCc3ccccc3)C[C@H]1O2 | -3.811% |
| CCCOC1CCCN(c2nc(COC)nc3c2cnn3C)C1 (centres undefined) | 67.42% |
| COCC1CN(CC2CC2)Cc2nccn2C1.O=C(O)C(F)(F)F (centres undefined) | -7.797% |
| O=C(O)C(F)(F)F.c1cnc(N2CCO[C@H]3[C@H](OCC4CCOCC4)CC[C@@H]32)nc1 | 52.27% |
| CC(=O)N1CCc2c(nc(N(C)C)nc2NCc2cccs2)C1 | -2.548% |
| CC(=O)N1N=C(c2ccccc2)OC1C(=O)N(C)CCc1ccccc1 (centres undefined) | 0.1011% |
| O=C(CCc1nnc(-c2ccccc2)o1)N1CCCC1c1ccc[nH]1 (centres undefined) | -1.66% |
| O=C(N[C@H]1CCCC[C@@H]1O)c1ccc2nc(-c3ccccc3)[nH]c2c1 | 0.8647% |
| O=C(O)C(F)(F)F.O=C(c1ccco1)N1CC[C@@H]2O[C@@H](COCCN3CCCC3)CC[C@@H]21 | -12.96% |
| CN1CC(=O)N(c2cnn(C)c2)CC12CCN(Cc1cccnc1)C2.O=C(O)C(F)(F)F.O=C(O)C(F)(F)F.O=C(O)C(F)(F)F (centres undefined) | -54.01% |
| CCOC(=O)N1CCC(Nc2cc(CC)nc3c(C)c(C)nn23)CC1 | -7.891% |
| CCCN(C(=O)c1cnccn1)c1nc2c(s1)CCc1c-2cnn1C | -8.207% |
| CCOCC(=O)N1CCC(c2cc3ncccc3c(O)n2)CC1 | -9.964% |
| CNC(=O)C1Cn2ccnc2C2(CCN(Cc3nccs3)CC2)O1.O=C(O)C(F)(F)F.O=C(O)C(F)(F)F (centres undefined) | -22.49% |
| O=C(NCCCN1CCCCC1)c1ccc(-n2ccc3ccccc32)s1 | 102.3% |
| Cn1cc(CN2CC[C@]3(C[C@H](Oc4ccccn4)CO3)C2)cn1.O=C(O)C(F)(F)F.O=C(O)C(F)(F)F | 21.89% |
| NC(=O)CN1CCC(c2noc3cc(F)ccc23)CC1 | -31.79% |
| CO[C@H]1C[C@@H]2CN(C(=O)c3n[nH]c4c3CCCC4)C[C@@H]2C1 | -12.29% |

| SMILES | Percent Effect |
| --- | --- |
| CO[C@H]1CCN(Cc2cccs2)[C@@H]2CN(Cc3ccncc3)C[C@H]12.O=C(O)C(F)(F)F.O=C(O)C(F)(F)F.O=C(O)C(F)(F)F | 0.7697% |
| CN1Cc2ccccc2CC2(CCN(CCO)CC2)C1=O.O=C(O)C(F)(F)F | 19.63% |
| Cn1cc(C2CCCN2CCc2nc3ccccc3c(=O)[nH]2)cn1 (centres undefined) | 2.636% |
| CCOCC(O)CN1CCN(C(=O)Cc2ccc(C)cc2)CC1 (centres undefined) | -41.68% |
| CCN1Cc2cc(F)ccc2N(C(C)=O)CCC1=O | 51.48% |
| Cc1ccc(N2CCC3(CCN(C(=O)c4ccsc4)C3)CC2)nn1.O=C(O)C(F)(F)F | -20.48% |
| Cc1ccccc1CN1CCCC1c1cccc(Nc2nccs2)n1 (centres undefined) | 106.1% |
| CCC(=O)N1CCc2[nH]cnc2C12CCN(C(=O)c1snnc1C)CC2 | -5.563% |
| c1ccc(-c2nc(CNCC3CCCN3c3cccnn3)co2)cc1 (centres undefined) | 102.8% |
| CN1CCC(CNC(=O)c2cccc(NC(N)=O)c2)c2ccccc21 (centres undefined) | 13.83% |
| Cc1nc(C2CCCN2Cc2cc(Cl)c3c(c2)OCO3)no1 (centres undefined) | 23.975% |
| FC(F)(F)c1ccccc1CN1CCOC[C@H](Oc2cccnc2)C1 | -28.03% |
| CCc1cnc(CN(C)C2CCN(CC(=O)Nc3cc(C)on3)C2)o1 (centres undefined) | -19.35% |
| Cc1ccc2c(c1)CCC21CCN(C(=O)CN(C)C)CC1.O=C(O)C(F)(F)F | -22.19% |
| CC(C)COC[C@@H]1CC[C@H]2[C@H](CCN2C(=O)c2ccncc2F)O1.O=C(O)C(F)(F)F | -34.7% |
| CN1CC[C@@H]2OC[C@H](C(=O)N(C)Cc3ccccn3)C[C@@H]2C1.O=C(O)C(F)(F)F.O=C(O)C(F)(F)F | 42.17% |
| OC1(c2ccccc2F)CCN(Cc2ccccc2N2CCCC2)CC1 | -5.486% |
| CCc1nnc2n1CCN(Cc1ncc(-c3ccc(Cl)cc3)o1)C2 | -1.022% |
| O=C(CC1CC1)N1CC[C@H]2[C@@H]1CCC(=O)N2c1cccnc1.O=C(O)C(F)(F)F | -6.311% |
| CC(C)C(=O)Nc1ccc2c(c1)ncn2CC(=O)NCCN(C)C | -3.322% |
| Cc1ccc(CN(CCCN2CCOCC2)Cc2cnc(C)n2C)o1.O=C(O)CC(O)(CC(=O)O)C(=O)O | -5.16% |
| CCN1c2ccc(-c3cncn3CCCn3ccnc3C)cc2CC1C.Cl (centres undefined) | 100.1% |
| Cc1noc(-c2ccc(N3CCN(Cc4ncccc4C)CC3)nc2)n1 | -11.68% |

| SMILES | Percent Effect |
| --- | --- |
| Cc1nnc(CN(C)C2CCN(Cc3nc4ccccc4n3C)C2)o1 (centres undefined) | 28.12% |
| Cc1cccc(C2CCCCCN2Cc2cn(C)nc2C)c1 (centres undefined) | 5.626% |
| CC(C)NC(=O)[C@@H]1C[C@@H]2CCN(Cc3ccoc3)C[C@H]2O1.O=C(O)C(F)(F)F | 43.76% |
| Cc1ccc(CN2Cc3nnn(C)c3C(COCc3ccccn3)C2)s1.O=C(O)C(F)(F)F.O=C(O)C(F)(F)F (centres undefined) | -10.17% |
| O=C(Nc1ccc(N2CCCC2)nc1)N1CCc2sccc2C1 | 0.2913% |
| O=C(O)C(F)(F)F.O=C(O)C(F)(F)F.O=C1NC2(CCN(Cc3cccs3)CC2)CC1c1ccncc1 (centres undefined) | -33.96% |
| COc1ccc(F)cc1C(=O)N1C[C@H]2C[C@H](OC)C[C@H]2C1 | -3.804% |
| COc1ccc2[nH]c(CNc3cc(C4CCNCC4)nc(C)n3)cc2c1 | 101.5% |
| COc1ccc(CN(Cc2cncn2C)CC2CCCO2)cc1OC.O=C(O)CC(O)(CC(=O)O)C(=O)O (centres undefined) | -6.379% |
| C[C@H]1CN(Cc2cccc(F)c2)C[C@@]12CCN(CC(=O)N(C)C)C2=O.O=C(O)C(F)(F)F | -2.321% |
| Cc1cccnc1CN(C)C(C(=O)O)c1ccc(-n2cccn2)cc1 (centres undefined) | 85.61% |
| O=C(O)C(F)(F)F.O=C(O)C(F)(F)F.O=C1[C@H]2CN(Cc3ccccc3)C[C@H]2CN1CCN1CCCC1 | 1.586% |
| Cc1cccc(CN2CCCC3(CCN(C4CCSCC4)C3)C2=O)c1 (centres undefined) | 68.24% |
| Cc1cnc(CNC(=O)[C@@]23CCO[C@@H]2CCNC3)cn1.O=C(O)C(F)(F)F | 23.9% |
| O=C(c1cc(-c2ccn(CC3CC3)n2)n2ccccc12)N1CCOCC1 | 104.4% |
| NCCc1c(-c2ccccc2)[nH][nH]c1=O.O=C(O)C(=O)O | -25.01% |
| CCc1nnc(CN(C)c2nc(C(C)C)nc3c2cnn3C)o1 | 106.1% |
| Cc1cc(=O)n(CC(=O)NC(C)C)c(Nc2ccc(F)c(C)c2)n1 | -7.671% |
| CCOC1COC2(CCN(C(=O)c3cccc(C)n3)CC2)C1.O=C(O)C(F)(F)F (centres undefined) | 18.32% |
| Cc1nc(N)ncc1C(=O)N1CCCC(CCc2ccc(F)cc2)C1 (centres undefined) | -19.18% |
| COc1ccc(CNC(C)c2ccccc2Cl)c(OC)c1OC.Cl (centres undefined) | -26.61% |
| CN(Cc1n[nH]c2c1CCCC2)c1nc(C2CC2)nc2c1CCNCC2 | 1.399% |
| CN1CCCC(c2cncc(C(=O)NCc3ccccc3Cl)n2)C1.O=CO (centres undefined) | 5.616% |

| SMILES | Percent Effect |
| --- | --- |
| CCS(=O)(=O)N1CCOCC2(CCN(c3ccccn3)C2)C1.O=C(O)C(F)(F)F (centres undefined) | -24.76% |
| CS(=O)(=O)Cc1ccc(Cl)cc1NCc1ccccc1F | 52.35% |
| CCn1ncc2c1CN(C(=O)c1cscn1)CC2COC.O=C(O)C(F)(F)F (centres undefined) | 5.615% |
| CN(C)c1nc(N)nc(CN2CCCC2c2cccs2)n1 (centres undefined) | 97.97% |
| c1ccc(CN(Cc2cccc3cnccc23)CC2CCCO2)nc1 (centres undefined) | 13.24% |
| Cl.Oc1cc(C2CCNCC2)nc(-c2ccsc2)n1 | -3.533% |
| Cc1cc(F)ccc1N1CCC(N2C[C@@H](C)[C@@](C)(O)C2)CC1 | 33.53% |
| CCCn1cc(-c2ccnc(NC3CCCc4ccccc43)n2)c(C)n1 (centres undefined) | 98% |
| O=C1C[C@H]2CC[C@@H](CN1)N2C1CCSCC1 | 14.33% |
| O=C(NCc1cnc2n1CCN(CC1CC1)C2)C1CC1.O=C(O)C(F)(F)F | -32.01% |
| N#Cc1cccc(CN2CC[C@@H]3[C@@H]2CC(=O)N3CCN2CCCC2)c1.O=C(O)C(F)(F)F.O=C(O)C(F)(F)F | -3.152% |
| CC(C)C(=O)N1CC[C@@H]2[C@H](CC1)N(Cc1cccnc1)CCS2(=O)=O.O=C(O)C(F)(F)F.O=C(O)C(F)(F)F | -30.61% |
| Cc1cnn(CC2CN(CCS(C)(=O)=O)CCO2)c1 (centres undefined) | 3.305% |
| Cc1cccc(CN2CCOCC3(CCN(C4CCOCC4)C3)C2)c1.O=C(O)C(F)(F)F.O=C(O)C(F)(F)F (centres undefined) | -7.998% |
| O=S(=O)(NCCNc1ccc(-n2cccc2)nn1)c1cccs1 | 103.8% |
| Cc1nc(-c2ccnc(N3CCNCC3)n2)no1.Cl.Cl | 10.1% |
| Cc1c(NCc2ccccc2C#N)cccc1-n1cnnn1 | 16.44% |
| O[C@@H]1CN(Cc2cc(Cl)cc3cccnc23)C[C@@H]1O | -38.19% |
| C1CC(CN2C[C@H]3CC[C@@H]2CN(Cc2nnc(C4CC4)o2)C3)C1 | 16.6% |
| CN(C)CCN(C(=O)Cc1ccc2c(c1)OCCO2)C1CCN(C)CC1.O=C(O)CC(O)(CC(=O)O)C(=O)O | -33.14% |
